From PubChem BioAssay AID1851 (National Center for Advancing Translational Sciences (NCATS), 2009)
The whole screen tested about 16,000 compounds, of which about 5,100 (32%) were called active. About 25% were inconclusive and are not listed. Calls follow the shape of the dose curve; as a rule, active = well fitted curve in the direction sought with a large enough effect; inconclusive = small, poorly fitted or top-dose-only effect, or effect the other way; inactive = no such curve, though single readings can be large or run the other way. The list shows a part of the results.

Target: Cytochrome P450 3A4 (Homo sapiens) (UniProt P08684)
Sequence (P08684 whole entry, looked up): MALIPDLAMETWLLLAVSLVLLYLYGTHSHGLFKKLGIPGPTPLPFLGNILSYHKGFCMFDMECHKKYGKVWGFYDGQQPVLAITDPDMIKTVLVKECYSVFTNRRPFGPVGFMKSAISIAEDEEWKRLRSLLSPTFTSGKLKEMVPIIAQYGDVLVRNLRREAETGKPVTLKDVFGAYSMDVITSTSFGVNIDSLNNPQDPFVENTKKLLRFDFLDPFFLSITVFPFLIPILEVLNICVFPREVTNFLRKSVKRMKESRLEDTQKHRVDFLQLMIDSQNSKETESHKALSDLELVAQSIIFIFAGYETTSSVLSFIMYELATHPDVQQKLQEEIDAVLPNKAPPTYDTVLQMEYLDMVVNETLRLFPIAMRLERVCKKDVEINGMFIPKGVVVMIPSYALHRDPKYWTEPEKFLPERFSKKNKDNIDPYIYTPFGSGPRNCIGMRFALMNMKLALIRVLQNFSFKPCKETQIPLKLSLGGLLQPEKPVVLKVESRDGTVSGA
Assay: Cytochrome panel assay with activity outcomes
Conditions: recombinant CYP, pro-luciferin dealkylation, luminescence, p450-cyp3a4; series mostly up to 57.1 µM
% is scaled to controls: 0 for no effect and ±100 for the full control effect.

SMILES | activity, negative = inhibition | AC50
Cn1cccc1C(=O)N1CCC2(CC1)CN(Cc1cc(C(F)(F)F)cc(C(F)(F)F)c1)C2 | – | inactive
C[N+](C)(CCCOc1ccccc1)c1ccccc1 | -0.656% [at 25.6 µM] (inactive) | –
COC(=O)N1CCC[C@@]2(CCN(c3ccncc3)C2)C1 | – | 3.98 µM (active)
Cc1noc(NS(=O)(=O)c2ccc(N/C=C/C(=O)c3ccc4c(c3)OCO4)cc2)c1C | – | 11.2 µM (active)
COC(=O)C1CCC(C)(C(=O)Nc2ccccc2)C1(C)C (centres undefined) | -9.58% [at 11.4 µM] (inactive) | –
CC1(C)S[C@@H]2[C@H](NC(=O)[C@@H](N)c3ccc(O)cc3)C(=O)N2[C@H]1C(=O)O | 9.74% [at 25.6 µM] (inactive) | –
CCn1c(C)[n+](CCCS(=O)(=O)[O-])c2cc(Cl)c(Cl)cc21 | – | inactive
Cc1ccn2c(NC(=O)c3ccccc3)c(-c3cccs3)nc2c1 | – | 7.94 µM (active)
Nc1nc2c(c(=O)[nH]1)N(C=O)[C@H](CNc1ccc(C(=O)N[C@@H](CCC(=O)O)C(=O)O)cc1)CN2 | – | inactive
Cc1ccc(-n2nnnc2Sc2nc([N+](=O)[O-])nn2C)cc1C | – | 15.8 µM (active)
Cc1cc(O)c(C(C)C)cc1CN1CCCCC1 | -7.75% [at 11.4 µM] (inactive) | –
c1ccc(-n2ncc3c(NCCCN4CCOCC4)ncnc32)cc1 | – | inactive
COCCn1c(=O)c(-c2cn(C)c3ccccc23)nc2cnc(Oc3ccccc3)nc21 | – | 3.16 µM (active)
Cc1ccc(C)c(NC(=O)c2ncn[nH]2)c1 | – | 14.1 µM (active)
c1ccc(CNc2ccnc(-c3ccc4c(c3)OCO4)n2)cc1 | – | 0.794 µM (active)
Cc1ccc(C(=O)CN(C(=O)c2ccc(Cl)cc2)N2C(=O)c3ccccc3C2=O)cc1 | – | 10 µM (active)
CCNc1ncc2nc(-c3cccs3)c(=O)n(CCC#N)c2n1 | – | 6.31 µM (active)
O=C(N/N=C/c1cccc(OC2CSC2)c1)c1ccccc1O | -1.49% [at 2.29 µM] (inactive) | –
CNC[C@H](O)[C@H](O)[C@H](O)[C@H](O)CO | -7.18% [at 25.6 µM] (inactive) | –
CCOC(=O)c1oc2ccccc2c1NC(=O)c1ccc(S(=O)(=O)N(C)C)cc1 | – | 14.1 µM (active)
N#Cc1c(NC(=O)CCC(=O)O)ccc2ccccc12 | -1.16% [at 11.4 µM] (inactive) | –
CCCCNC(=O)C1CC(=O)N(CCC(C)C)C1 (centres undefined) | 0.276% [at 11.4 µM] (inactive) | –
CC(C)Nc1cc(C(F)(F)F)nc(-c2ccccn2)n1 | – | inactive
Cn1cccc1C(=O)C(=O)Nc1cccc(Cl)c1Cl | – | inactive
CN(CCc1ccccn1)c1ccc2c(c1)C(=O)c1ccccc1-2 | – | 3.16 µM (active)
COc1ccc(-n2c(=O)c(-c3cccs3)nc3cnc(OC)nc32)cc1 | – | 7.94 µM (active)
O=C(O)C1(C(=O)O)CCN(S(=O)(=O)c2ccccc2)CC1 | -12.3% [at 11.4 µM] (inactive) | –
O=C(O)c1cc(-c2ccc(-c3ccccc3)cc2)nc2cc3ccccc3cc12 | 2.43% [at 11.4 µM] (inactive) | –
S=C(Nc1ccccc1)Nc1ccc(OCc2ccccc2)cc1 | – | inactive
